The results in this text go back to ChEMBL document CHEMBL3988442, “University of Dundee, Small-Polar-MMV Screening Library” (2021).

The target of one test is T1, Arginase-2, mitochondrial (Homo sapiens) (UniProt P78540).
T1 sequence (whole entry): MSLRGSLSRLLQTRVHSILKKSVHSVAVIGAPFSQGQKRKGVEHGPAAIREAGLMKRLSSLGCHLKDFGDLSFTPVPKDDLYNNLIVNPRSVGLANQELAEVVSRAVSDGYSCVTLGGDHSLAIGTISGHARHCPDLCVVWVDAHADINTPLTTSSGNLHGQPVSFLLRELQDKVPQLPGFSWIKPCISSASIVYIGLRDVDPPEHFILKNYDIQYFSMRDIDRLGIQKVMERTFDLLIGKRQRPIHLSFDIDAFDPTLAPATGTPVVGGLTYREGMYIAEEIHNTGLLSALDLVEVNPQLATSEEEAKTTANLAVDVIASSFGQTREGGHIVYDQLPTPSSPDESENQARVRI
As to the kind of experiment: in vitro enzyme assay to detect the production of urea directly proportional to the activity of Arginase II. Conditions: 33.3 µM. Further details: scale not given: in the data most compounds retested in dose-response had high values. Format: functional.
In the case of `CC(C)(C)c1n[nH]c(C2CN(C(=O)c3cc(Cl)c[nH]3)CCO2)n1` (stereo not given), the Percent Effect was -5.92%.
Take `Cc1nn(CC(C)C)c(N(C)C)c1CNCc1cc2ccccc2[nH]1`: the Percent Effect was -3.21%.
On to `Cc1ccc(CN2C[C@@H]3COC[C@H](NS(C)(=O)=O)[C@@H]3C2)o1`, for which the Percent Effect is -56.8%.
With `CC(=O)Nc1nc(C2CCN(C(C)=O)CC2)cs1`, the Percent Effect stood at 0.699%.
Regarding `COCC(=O)N1Cc2cn(C)nc2C(COc2cccnc2)C1` (stereo not given), the Percent Effect turned out to be 7.1%.
Take `O=C(COCc1nc(-c2ccncc2)no1)N1CCCC1`: the Percent Effect was -110%.
With `CCOC(=O)c1sc(NC(=O)CN(C)S(C)(=O)=O)c(C#N)c1C`, the Percent Effect was found to be 4.52%.
Still for that read-out and setting: the same measure for `Cc1ccc([C@]2(O)CC[C@H]3CN(Cc4cc(C)c(O)c(C)c4)C[C@H]32)nc1`: -5.34%; for `O=C(C1=CCCC1)N1CCO[C@H]2[C@@H](OCC3CC3)CC[C@@H]21`: -51.1%; for `Cc1nc(C)n(CC2CCCN2CC(=O)NCc2ccco2)n1` (stereo not given): -1.36%.
On the same count and under the same terms, the same measure for `CCOC(=O)NC(C(=O)NCc1ccc(N2CCCCC2)nc1)C(C)C` (stereo not given): 0%; for `Cc1cc(NC(=O)c2nc(N3CCCC3)ncc2Cl)nc(C(C)C)n1`: 3.33%.
In the case of `CC(C)c1nc(C(=O)N2CCOCC2CC(=O)c2ccco2)c[nH]1` (stereo not given), the Percent Effect was 0%.
Regarding `OC1CCN(Cc2c(C3CCCNC3)[nH]c3ncccc23)CC1` (stereo not given), the Percent Effect was -3.94%.
Turning to `CS(=O)(=O)CCC(=O)Nc1cnn(-c2ccccc2Cl)c1`, the Percent Effect was -0.185%.
As to `CC(C)CN1CCN(Cc2nc3ccccc3[nH]2)[C@H]2CS(=O)(=O)C[C@H]21`, the Percent Effect is 2.73%.
Same read-out and setting: in the case of `O=C(Cn1cnc(NC(=O)CC2CCCC2)n1)NCc1ccccc1` it was -1.53%.
The same measure, in the same setting: the same measure for `CN(Cc1ccco1)C(=O)[C@H]1CSCN1C(=O)OC(C)(C)C`: -4.32%; for `O=C1CN(Cc2nnc(-c3ccccc3Br)o2)CCN1`: 2.65%; for `CC(C)c1nnc2n1CCN(C(=O)CN1CCc3sccc3C1)C2`: 4.6%.
`Cn1nccc1C1CCN(Cc2csc(-c3ncccn3)n2)CC1`: the Percent Effect was -0.554%.
With `COCc1cnc2n1CCN(Cc1cccnc1)C2C` (stereo not given), the Percent Effect is -50.4%.
On the same count and under the same terms, in the case of `Cc1ccccc1CS(=O)(=O)CC(=O)NC1CCCCNC1=O` (stereo not given) it was -4.98%.
On the same count and under the same terms, the same measure for `O=C(Nc1cccc(OCc2cccc(F)c2)c1)C1COCCO1` (stereo not given): -0.521%.
Consider `Cn1cnnc1C1CCCN(C(=O)NCc2cc[nH]n2)C1` (stereo not given), for which the Percent Effect was -2.16%.
Same read-out and setting: in the case of `CS(=O)(=O)NC1CCc2c(ccc(=O)n2CC2CC2)C1` (stereo not given) it was 2.56%; in that of `COc1ccc(Cl)cc1NCC(=O)NCCc1ccccn1`, 0.401%.
Turning to `CC(C)n1ccnc1CN1CCCN(C(=O)COC2CCCC2)CC1`, the Percent Effect was -2.8%.
With `COc1cc(C(=O)N(C2CC2)C2CC(=O)NC2=O)ccc1C` (stereo not given), the Percent Effect is 8.37%.
Consider `O=C(Nc1ccnc(OC2CCOC2)c1)C1CCC1` (stereo not given), for which the Percent Effect is 1.32%.
On the same count and under the same terms, the same measure for `Cc1ncccc1Oc1nccnc1C1CCN(C(C)C)CC1`: -2.09%.
In the case of `Cc1cnn(CC2CCCN2C(=O)c2cn(-c3ccccc3)nc2C)c1` (stereo not given), the Percent Effect is -3.61%.
`O=C(Cc1ccccn1)N1CCN(C(=O)c2cccc3[nH]ncc23)CC1`: the Percent Effect turned out to be 2.8%.
The same measure, in the same setting: in the case of `Cc1nc2n(n1)CC(NCc1cc(Cl)c3c(c1)OCCCO3)CC2` (stereo not given) it was -1.44%; in that of `Cn1cnc2c1CCN(Cc1nc(Cc3ccccc3)no1)C2`, 4.68%; in that of `Cc1cnc(CN2CCOC(Cn3nc(C)nc3C)C2)cn1` (stereo not given), 3.42%.
Still for that read-out and setting: the same measure for `CCN1CCC(c2nc3ccc(NC(C)C)cn3n2)CC1`: -1.25%; for `NC(=O)N1CCC2(CCN(Cc3cccc(F)c3)CC2)CC1`: -9.65%; for `O=C(N[C@@H]1CCNC[C@H]1O)c1ccc(F)c(Cl)c1`: -1.43%.
Still for that read-out and setting: in the case of `Cc1cnn(CCCNC(=O)N2CCCCC(N3CCCC3)C2)c1` (stereo not given) it was 4.21%.

The target of another test is T2, Proteasome subunit beta (Trypanosoma cruzi) (UniProt O96673).
T2 sequence (whole entry): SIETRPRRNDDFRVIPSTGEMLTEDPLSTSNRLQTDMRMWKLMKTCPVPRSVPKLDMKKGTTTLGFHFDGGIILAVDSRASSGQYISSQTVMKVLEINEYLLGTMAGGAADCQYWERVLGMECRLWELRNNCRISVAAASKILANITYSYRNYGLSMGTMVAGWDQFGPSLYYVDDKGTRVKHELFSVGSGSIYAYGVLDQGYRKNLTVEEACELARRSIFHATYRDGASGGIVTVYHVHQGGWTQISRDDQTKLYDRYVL
The test is described as follows: Trypanosoma cruzi proteasome chymotrypsin-like activity (TcProtChymo) assay. Further details: scale not given: in the data most compounds retested in dose-response had high values. Conditions: 9.37 µM. Format: functional.
In the case of `CC(C)(C)c1n[nH]c(C2CN(C(=O)c3cc(Cl)c[nH]3)CCO2)n1` (stereo not given), the Percent Effect worked out at 17.2%.
Regarding `Cc1nn(CC(C)C)c(N(C)C)c1CNCc1cc2ccccc2[nH]1`, the Percent Effect turned out to be 5.77%.
Still for that read-out and setting: in the case of `Cc1ccc(CN2C[C@@H]3COC[C@H](NS(C)(=O)=O)[C@@H]3C2)o1` it was 7.86%; in that of `CC(=O)Nc1nc(C2CCN(C(C)=O)CC2)cs1`, 11.2%.
For the compound `COCC(=O)N1Cc2cn(C)nc2C(COc2cccnc2)C1` (stereo not given), the Percent Effect worked out at 10.4%.
Same read-out and setting: the same measure for `O=C(COCc1nc(-c2ccncc2)no1)N1CCCC1`: 7.32%.
The same measure, in the same setting: in the case of `CCOC(=O)c1sc(NC(=O)CN(C)S(C)(=O)=O)c(C#N)c1C` it was 9.4%.
As for `Cc1ccc([C@]2(O)CC[C@H]3CN(Cc4cc(C)c(O)c(C)c4)C[C@H]32)nc1`, the Percent Effect turned out to be 8.58%.
Still for that read-out and setting: in the case of `O=C(C1=CCCC1)N1CCO[C@H]2[C@@H](OCC3CC3)CC[C@@H]21` it was 18.3%.
Still for that read-out and setting: the same measure for `Cc1nc(C)n(CC2CCCN2CC(=O)NCc2ccco2)n1` (stereo not given): 13.8%; for `CCOC(=O)NC(C(=O)NCc1ccc(N2CCCCC2)nc1)C(C)C` (stereo not given): 13.9%.
The same measure, in the same setting: the same measure for `Cc1cc(NC(=O)c2nc(N3CCCC3)ncc2Cl)nc(C(C)C)n1`: 17.2%.
On to `CC(C)c1nc(C(=O)N2CCOCC2CC(=O)c2ccco2)c[nH]1` (stereo not given), for which the Percent Effect came to 8.92%.
On the same count and under the same terms, the same measure for `OC1CCN(Cc2c(C3CCCNC3)[nH]c3ncccc23)CC1` (stereo not given): 8.42%; for `CS(=O)(=O)CCC(=O)Nc1cnn(-c2ccccc2Cl)c1`: 6.28%; for `CC(C)CN1CCN(Cc2nc3ccccc3[nH]2)[C@H]2CS(=O)(=O)C[C@H]21`: 5.41%.
On the same count and under the same terms, the same measure for `O=C(Cn1cnc(NC(=O)CC2CCCC2)n1)NCc1ccccc1`: 2.84%.
Same read-out and setting: in the case of `CN(Cc1ccco1)C(=O)[C@H]1CSCN1C(=O)OC(C)(C)C` it was 8.21%.
As to `O=C1CN(Cc2nnc(-c3ccccc3Br)o2)CCN1`, the Percent Effect was 25.1%.
Same read-out and setting: the same measure for `CC(C)c1nnc2n1CCN(C(=O)CN1CCc3sccc3C1)C2`: -2.34%; for `Cn1nccc1C1CCN(Cc2csc(-c3ncccn3)n2)CC1`: 8.08%; for `COCc1cnc2n1CCN(Cc1cccnc1)C2C` (stereo not given): -0.171%.
In the case of `Cc1ccccc1CS(=O)(=O)CC(=O)NC1CCCCNC1=O` (stereo not given), the Percent Effect amounted to 8.62%.
With `O=C(Nc1cccc(OCc2cccc(F)c2)c1)C1COCCO1` (stereo not given), the Percent Effect stood at 13.2%.
On the same count and under the same terms, in the case of `Cn1cnnc1C1CCCN(C(=O)NCc2cc[nH]n2)C1` (stereo not given) it was 9.05%; in that of `CS(=O)(=O)NC1CCc2c(ccc(=O)n2CC2CC2)C1` (stereo not given), 10.7%; in that of `COc1ccc(Cl)cc1NCC(=O)NCCc1ccccn1`, 1.62%.
With `CC(C)n1ccnc1CN1CCCN(C(=O)COC2CCCC2)CC1`, the Percent Effect worked out at 4.29%.
In the case of `COc1cc(C(=O)N(C2CC2)C2CC(=O)NC2=O)ccc1C` (stereo not given), the Percent Effect was found to be 1.72%.
For the compound `O=C(Nc1ccnc(OC2CCOC2)c1)C1CCC1` (stereo not given), the Percent Effect stood at 13.3%.
On the same count and under the same terms, the same measure for `Cc1ncccc1Oc1nccnc1C1CCN(C(C)C)CC1`: 2.65%; for `Cc1cnn(CC2CCCN2C(=O)c2cn(-c3ccccc3)nc2C)c1` (stereo not given): -4.32%.
With `O=C(Cc1ccccn1)N1CCN(C(=O)c2cccc3[nH]ncc23)CC1`, the Percent Effect amounted to 5.15%.
Turning to `Cc1nc2n(n1)CC(NCc1cc(Cl)c3c(c1)OCCCO3)CC2` (stereo not given), the Percent Effect was found to be 6.01%.
Consider `Cn1cnc2c1CCN(Cc1nc(Cc3ccccc3)no1)C2`, for which the Percent Effect was -0.931%.
Same read-out and setting: in the case of `Cc1cnc(CN2CCOC(Cn3nc(C)nc3C)C2)cn1` (stereo not given) it was 15.8%; in that of `CCN1CCC(c2nc3ccc(NC(C)C)cn3n2)CC1`, 4.48%.
Same read-out and setting: in the case of `NC(=O)N1CCC2(CCN(Cc3cccc(F)c3)CC2)CC1` it was 14.3%; in that of `O=C(N[C@@H]1CCNC[C@H]1O)c1ccc(F)c(Cl)c1`, 1.21%.
Turning to `Cc1cnn(CCCNC(=O)N2CCCCC(N3CCCC3)C2)c1` (stereo not given), the Percent Effect came to 15.5%.
